Experimental data from PubChem BioAssay (NCI).
About 79,000 compounds went through this panel and 15% of them were active in at least one assay; those are over-represented in the sample as a whole. Values without a mark were called inactive. The source made the active and inactive calls. Cut-off read from the data, not from the text of the source: active = growth inhibition above about 70%; inactive = the rest.

assay: NCI Yeast Anticancer Drug Screen. Data for the rad50 strain (AID 155);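 note: 0% = growth of vehicle-only cultures of the same strain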; conditions: S. cerevisiae rad50 strain growth inhibition; at 1.2 µM; stronger effect = higher value
Procedure, shortened: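 Compounds were tested on a yeast strain with an engineered DNA damage repair alteration; the reported value is growth inhibition normalised to vehicle treatment.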

In order of falling growth inhibition:
1. COc1cc2c(cc1[N+](=O)[O-])C(=O)C(Br)(Br)CCC2  42%
2. O=[N+]([O-])CC(SCc1ccccc1)c1ccc2c(c1)OCO2 (stereo not drawn)  41%
3. CC(=O)[O][Bi]([c]1ccccc1)[c]1ccccc1  36%
4. CC(=O)ON1C(=O)c2cccc3cccc(c23)C1=O  18%
5. O=c1ssc2ncccc12  15%
6. CCN(CC)CC[n+]1ccc2c(C)c3[nH]c4ccc(O)cc4c3c(C)c2c1  13%
7. O=C(c1ccc(Cl)cc1Cl)C(Cl)Cl  11%
8. CC(C)C1=CCC2C(=C1)CCC1C(C)(C(=O)O)CCCC21C (stereo not drawn) (tested in a mixture with another compound)  11%
9. O=[n+]1c2ccc(Cl)cc2n([O-])c2ccc(Cl)cc21  9%
10. CC/C(=C(\c1ccccc1)c1ccc(OCCN(C)C)cc1)c1ccccc1  9%
11. COc1cc(/C=C2\CCc3ccccc3C2=O)cc(OC)c1OC  6%
12. CC(O)C(O)C(O)C(/C=N\Nc1ccccc1)=N/Nc1ccccc1 (stereo not drawn)  5%
13. O=C1C2C(C(=O)N1c1ccc(OCc3ccccc3)cc1)C1c3ccccc3C2C2CCCCN21 (stereo not drawn)  3%
14. CCOC(=O)C(NC(=O)c1ccccc1)(N1CCN(c2cc3c(cc2F)c(=O)c(C(=O)O)cn3C2CC2)CC1)C(F)(F)F (stereo not drawn)  0%
15. COc1cc(CC2CC(c3ccc4c(c3)OCO4)OC2=O)cc(OC)c1OC (stereo not drawn)  0%
16. NNC(=O)CCc1ccc2ccc3ccccc3c2c1  0%
17. COc1ccc2ccc3ccccc3c2c1C=O  0%
18. COC1C=COC2(C)Oc3c(C)c(O)c4c(c3C2=O)/C(=N/C2CCC(O)OC2C)C=C(NC(=O)/C(C)=C\C(=O)C2CC2C(O)C(C)C(O)C(C)C(OC(C)=O)C1C)C4=O (stereo not drawn)  -2%
19. COc1ccc(-c2cn(-c3ccc(I)cc3)c3ncnc(N)c23)cc1  -2%
20. COc1ccc(/C=C2\SC(=S)N(/C=C/c3nc4ccccc4[nH]c3=O)C2=O)cc1OC  -2%
21. Cc1ccc(S(=O)(=O)Oc2cc(Cl)c(Cl)cc2Cl)cc1  -2%
22. c1ccc2c(c1)Oc1cccc3cccc-2c13  -2%
23. CNC1C(OC2C(OC3C(O)C(O)C(N=C(N)N)C(O)C3N=C(N)N)OC(C)C2(O)CO)OC(CO)C(O)C1O (stereo not drawn)  -2%
24. CCC(C)COC(=O)c1ccc(N=Cc2ccc(C=Nc3ccc(C(=O)OCC(C)CC)cc3)cc2)cc1 (stereo not drawn)  -2%
25. C/C(=N\O)C1CC2C=C(C#N)C1N(Cc1ccccc1)C2 (stereo not drawn)  -3%
26. Oc1ccc2ccccc2c1C(c1ccc(Cl)cc1)c1c(O)ccc2ccccc12  -3%
27. Cn1c(=O)c2ccccc2c2ccccc21  -3%
28. S=C(N/N=C/c1ccccn1)Nc1ccc(Cl)cc1  -5%
29. OCC1OC(OCC(O)C(O)C(O)C(/C=N/Nc2ccccc2)=N/Nc2ccccc2)C(O)C(O)C1O (stereo not drawn)  -5%
30. CC1(C)C(=O)OC(n2cc(F)c(=O)[nH]c2=O)C1=O (stereo not drawn)  -11%
31. CCOP(=O)(OCC)C(Cc1ccccc1)N=C(c1ccccc1)c1ccccc1 (stereo not drawn)  -12%
32. COc1ccc(N=C2C(=O)Nc3ccc(Br)cc32)cc1  -14%
33. N#CN=Nc1cc(Cl)c(N=NC#N)cc1Cl  -15%
34. OC1CCCc2c1cc1ccc3cccc4ccc2c1c34 (stereo not drawn)  -17%
35. CCCCN(CCCC)CCSc1ccc(Cl)cc1  -18%
36. CC[n+]1ccc2c(C)c3[nH]c4ccc(O)cc4c3c(C)c2c1  -24%
37. COc1ccccc1N=NC(C(=O)c1ccccc1)C(=O)c1ccccc1  -50%
38. COc1cc2c(c(OC)c1OC)-c1c(cc3c(c1OC)OCO3)CC(C)C(C)(O)C2OC(=O)c1ccccc1 (stereo not drawn)  -53%

For CC[C@@]1(O)C(=O)OCc2c1cc1n(c2=O)Cc2cc3c(N)cccc3nc2-1, the growth inhibition was 70% (active).

same assay, conditions: S. cerevisiae rad50 strain growth inhibition; at 3.7 µM; stronger effect = higher value

In order of rising growth inhibition:
1. COc1ccccc1N=NC(C(=O)c1ccccc1)C(=O)c1ccccc1  -50%
2. CCCCN(CCCC)CCSc1ccc(Cl)cc1  -20%
3. COc1cc2c(c(OC)c1OC)-c1c(cc3c(c1OC)OCO3)CC(C)C(C)(O)C2OC(=O)c1ccccc1 (stereo not drawn)  -18%
4. COc1ccc(N=C2C(=O)Nc3ccc(Br)cc32)cc1  -14%
5. OC1CCCc2c1cc1ccc3cccc4ccc2c1c34 (stereo not drawn)  -14%
6. CC1(C)C(=O)OC(n2cc(F)c(=O)[nH]c2=O)C1=O (stereo not drawn)  -10%
7. CCC(C)COC(=O)c1ccc(N=Cc2ccc(C=Nc3ccc(C(=O)OCC(C)CC)cc3)cc2)cc1 (stereo not drawn)  -9%
8. N#CN=Nc1cc(Cl)c(N=NC#N)cc1Cl  -8%
9. CCOP(=O)(OCC)C(Cc1ccccc1)N=C(c1ccccc1)c1ccccc1 (stereo not drawn)  -7%
10. S=C(N/N=C/c1ccccn1)Nc1ccc(Cl)cc1  -7%
11. COc1ccc(/C=C2\SC(=S)N(/C=C/c3nc4ccccc4[nH]c3=O)C2=O)cc1OC  -5%
12. NNC(=O)CCc1ccc2ccc3ccccc3c2c1  -4%
13. COC1C=COC2(C)Oc3c(C)c(O)c4c(c3C2=O)/C(=N/C2CCC(O)OC2C)C=C(NC(=O)/C(C)=C\C(=O)C2CC2C(O)C(C)C(O)C(C)C(OC(C)=O)C1C)C4=O (stereo not drawn)  -3%
14. C/C(=N\O)C1CC2C=C(C#N)C1N(Cc1ccccc1)C2 (stereo not drawn)  -3%
15. COc1cc(/C=C2\CCc3ccccc3C2=O)cc(OC)c1OC  -3%
16. COc1ccc(-c2cn(-c3ccc(I)cc3)c3ncnc(N)c23)cc1  -2%
17. COc1cc(CC2CC(c3ccc4c(c3)OCO4)OC2=O)cc(OC)c1OC (stereo not drawn)  1%
18. Oc1ccc2ccccc2c1C(c1ccc(Cl)cc1)c1c(O)ccc2ccccc12  3%
19. Cn1c(=O)c2ccccc2c2ccccc21  4%
20. CCOC(=O)C(NC(=O)c1ccccc1)(N1CCN(c2cc3c(cc2F)c(=O)c(C(=O)O)cn3C2CC2)CC1)C(F)(F)F (stereo not drawn)  5%
21. CC(O)C(O)C(O)C(/C=N\Nc1ccccc1)=N/Nc1ccccc1 (stereo not drawn)  5%
22. Cc1ccc(S(=O)(=O)Oc2cc(Cl)c(Cl)cc2Cl)cc1  6%
23. CNC1C(OC2C(OC3C(O)C(O)C(N=C(N)N)C(O)C3N=C(N)N)OC(C)C2(O)CO)OC(CO)C(O)C1O (stereo not drawn)  7%
24. c1ccc2c(c1)Oc1cccc3cccc-2c13  8%
25. O=C1C2C(C(=O)N1c1ccc(OCc3ccccc3)cc1)C1c3ccccc3C2C2CCCCN21 (stereo not drawn)  11%
26. O=C(c1ccc(Cl)cc1Cl)C(Cl)Cl  11%
27. CC(C)C1=CCC2C(=C1)CCC1C(C)(C(=O)O)CCCC21C (stereo not drawn) (tested in a mixture with another compound)  12%
28. OCC1OC(OCC(O)C(O)C(O)C(/C=N/Nc2ccccc2)=N/Nc2ccccc2)C(O)C(O)C1O (stereo not drawn)  13%
29. CC[n+]1ccc2c(C)c3[nH]c4ccc(O)cc4c3c(C)c2c1  16%
30. O=[n+]1c2ccc(Cl)cc2n([O-])c2ccc(Cl)cc21  19%
31. CC/C(=C(\c1ccccc1)c1ccc(OCCN(C)C)cc1)c1ccccc1  21%
32. COc1ccc2ccc3ccccc3c2c1C=O  23%
33. CCN(CC)CC[n+]1ccc2c(C)c3[nH]c4ccc(O)cc4c3c(C)c2c1  42%
34. CC(=O)[O][Bi]([c]1ccccc1)[c]1ccccc1  42%
35. O=c1ssc2ncccc12  49%
36. COc1cc2c(cc1[N+](=O)[O-])C(=O)C(Br)(Br)CCC2  50%
37. CC(=O)ON1C(=O)c2cccc3cccc(c23)C1=O  57%
38. O=[N+]([O-])CC(SCc1ccccc1)c1ccc2c(c1)OCO2 (stereo not drawn)  69%

For CC[C@@]1(O)C(=O)OCc2c1cc1n(c2=O)Cc2cc3c(N)cccc3nc2-1, the growth inhibition was 87% (active).
